According to PubChem BioAssay AID703 (NMMLSC, 2007):
Activity calls are given as the source filed them. No rule for the calls is given here.

The compounds below were run against Integrin alpha-4 (Homo sapiens) (UniProt P13612) (assay: enhancers of LDV-FITC binding to VLA-4, dose response, cell-based, flow cytometry (AID 703)). Details: Jurkat cells, active compounds read high.
Sequence of Integrin alpha-4 (Homo sapiens) (P13612 whole entry, looked up): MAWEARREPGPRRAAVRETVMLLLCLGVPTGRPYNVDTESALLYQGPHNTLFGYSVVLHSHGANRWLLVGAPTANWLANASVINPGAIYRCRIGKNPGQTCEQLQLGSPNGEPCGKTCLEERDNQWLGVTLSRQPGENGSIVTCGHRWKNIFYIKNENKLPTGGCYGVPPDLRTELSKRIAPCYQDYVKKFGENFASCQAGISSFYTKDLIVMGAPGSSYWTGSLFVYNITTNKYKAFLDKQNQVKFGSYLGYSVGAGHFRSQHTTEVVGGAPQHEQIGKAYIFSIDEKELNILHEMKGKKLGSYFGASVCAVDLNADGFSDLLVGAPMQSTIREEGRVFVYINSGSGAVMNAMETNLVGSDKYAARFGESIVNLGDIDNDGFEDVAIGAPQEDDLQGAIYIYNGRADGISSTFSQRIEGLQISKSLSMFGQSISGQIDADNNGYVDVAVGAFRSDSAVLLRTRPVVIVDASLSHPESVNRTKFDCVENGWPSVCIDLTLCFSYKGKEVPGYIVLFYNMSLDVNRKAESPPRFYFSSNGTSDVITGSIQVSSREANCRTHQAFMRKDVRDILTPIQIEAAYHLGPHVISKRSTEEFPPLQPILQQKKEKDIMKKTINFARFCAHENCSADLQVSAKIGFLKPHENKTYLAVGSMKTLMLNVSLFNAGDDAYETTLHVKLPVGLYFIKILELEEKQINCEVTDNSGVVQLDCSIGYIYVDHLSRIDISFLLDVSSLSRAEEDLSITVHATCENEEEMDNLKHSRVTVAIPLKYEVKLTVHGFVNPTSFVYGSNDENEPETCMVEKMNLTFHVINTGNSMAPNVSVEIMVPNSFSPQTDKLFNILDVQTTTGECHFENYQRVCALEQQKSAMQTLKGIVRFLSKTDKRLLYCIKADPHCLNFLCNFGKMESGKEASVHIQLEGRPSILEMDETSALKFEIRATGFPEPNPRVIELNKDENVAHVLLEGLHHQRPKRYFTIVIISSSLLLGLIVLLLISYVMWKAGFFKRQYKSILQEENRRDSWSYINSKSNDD

Activation at 0 C, inactive:
CN(C)CCCN1c2ccccc2Sc2ccc(C(F)(F)F)cc21 0, N#Cc1c(N2CCCC2)nc(N)c2c(N)nc(N3CCCC3)cc12 0, COC(=O)C1CCN(C(=O)NC(C)(C)C)CC1 0, CCCCC[C@H](O)/C=C/[C@H]1C=CC(=O)[C@@H]1C/C=C\CCCC(=O)O 0
